Experimental data from ChEMBL document CHEMBL3988442, “University of Dundee, Small-Polar-MMV Screening Library” (2021).

What follows are compounds tested against AMP-activated protein kinase, AMPK (Homo sapiens) (UniProt P54646+O43741+P54619+Q9UGJ0+Q9Y478+Q13131+Q9UGI9) (assay: AMP-dependent Kinase enzyme assay. An in vitro enzyme assay that detects ADP turnover that is directly proportional to AMPK activity. This uses naive AMPK that is activated during the assay with MK-8722). Settings: 30 µM.
Assay type: functional
Set-up: scale not given: direction of the effect not stated beside the values

Structure (SMILES) | Percent Effect [%]
Cn1cc(CC2CCN(C(=O)NCc3cn4ccsc4n3)C2)cn1 (centres undefined) | -5.79
COc1cc(C(=O)N(CCC#N)Cc2ccccn2)cc(OC)c1C | -4.3
CN(Cc1cccnc1)C1CC2(CCN(c3ccccn3)CC2)C1 | 11
Cc1cc(NC(=O)N2CCN(c3nc(C)c(C)s3)CC2)no1 | 8.59
CN(C)CCCNC(=O)c1cc(Br)c2c(c1)OCCO2 | -4
O=C(Cn1nc2c(cc1=O)CCCC2)N[C@@H](C(=O)O)c1ccccc1 | 0.931
Cc1cnn(CC2CN(c3cnc4ccccc4n3)CCO2)c1 (centres undefined) | 2.77
CNC(=O)[C@H]1C[C@@H]2CN(C(=O)c3cscn3)C[C@@H]2N1S(C)(=O)=O | 0.103
Cn1cc(CN2C[C@@H]3COC[C@]3(C(=O)NCc3ccccn3)C2)cn1 | 0.406
CCn1c(Nc2ccccc2OC)nc2c(C)nn(C)c2c1=O | 3.08
Cc1ccc(CNCc2nnc3n2CC(C(F)(F)F)CC3)cc1 (centres undefined) | -2.64
O=c1[nH]c2c(c(=O)n1C1CCCCC1)CCC2Nc1ccccc1 (centres undefined) | -24.6
Cc1ccc(C)c(C(NC(=O)C2CC2)c2cccnc2)c1 (centres undefined) | -0.34
Cc1cc(N2CCN(CC(=O)N(C)C)CC2)nc(-c2ccncc2)n1 | -6.29
c1cc(OCc2ccc3c(c2)OCCO3)ccc1CNC1CC1 | 13.6
CN(Cc1ccccn1)C1CC2(CCN(Cc3cccnc3)CC2)C1 | 5.22
Cc1ccc(CNC(=O)N(Cc2ccccc2F)C2CC2)cn1 | 0.556
O=C(NC1CCC1)[C@@H]1CCO[C@@H]2CCN(CCc3ccccc3)C[C@H]21 | -6.69
c1ccc2sc(N3CCOC(Cn4cccn4)C3)nc2c1 (centres undefined) | -6.61
